How the values were obtained:
[1] = target: T1, MTERF1 73-399::RelA 430-551 (Homo sapiens, UniProt Q99551 SEQ:1-327); test: cell_activity; HEK293 reporter; reduced but not abolished; conditions: tags: RelA 430-551 TAD fusion; dsDNA, one strand shown
T1 chain: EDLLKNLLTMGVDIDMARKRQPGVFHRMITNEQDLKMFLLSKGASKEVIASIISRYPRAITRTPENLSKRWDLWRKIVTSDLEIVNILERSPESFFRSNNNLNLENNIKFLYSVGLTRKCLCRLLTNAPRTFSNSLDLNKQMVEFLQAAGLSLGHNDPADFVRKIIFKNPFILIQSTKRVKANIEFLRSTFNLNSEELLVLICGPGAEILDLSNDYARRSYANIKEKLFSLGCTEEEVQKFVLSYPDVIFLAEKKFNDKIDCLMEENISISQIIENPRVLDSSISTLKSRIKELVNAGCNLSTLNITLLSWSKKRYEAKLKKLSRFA

[2] = target: T2, MTERF1 104-399::RelA 430-551 (Homo sapiens, UniProt Q99551 SEQ:1-296); test: as above; conditions: tags: RelA 430-551 TAD fusion; dsDNA, one strand shown
T2 chain: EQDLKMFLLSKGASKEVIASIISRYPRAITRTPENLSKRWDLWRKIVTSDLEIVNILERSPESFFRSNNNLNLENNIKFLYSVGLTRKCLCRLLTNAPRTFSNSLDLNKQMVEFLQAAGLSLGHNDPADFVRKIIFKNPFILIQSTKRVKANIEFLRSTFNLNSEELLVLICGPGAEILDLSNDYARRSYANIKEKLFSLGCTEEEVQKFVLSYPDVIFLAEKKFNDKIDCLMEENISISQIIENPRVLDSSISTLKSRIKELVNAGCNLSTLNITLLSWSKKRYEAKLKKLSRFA

Which binding signal [1] does the source give for “TAAGATGGCAGAGCCCGGTAATTAAGATGGCAGAGCCCGGTAATTAAGATGGCAGAGCCCGGTAATTAAGATGGCAGAGCCCGGTAATTAAGATGGCAGAGCCCGGTAAT” here?
Its binding signal is roughly 1.5 fold less than MTF.

And the binding signal [2]?
The binding signal was roughly 1.5 fold less than MTF.

— patent publication US20260200999, “SYNTHETIC TRANSCRIPTION FACTORS” (ETH ZURICH, published 2026)
